# Measurements: PubChem BioAssay (NCI)
# Compounds without any hit were thinned out: in the full panel of roughly 83,000, 20% have a hit.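 Growth was measured after 48 h exposure to one concentration of compound in 96-well plates. Values under 10 count as active.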 Values without a mark were called inactive. Calls of active or inactive are those of the source.
# Experiments:
# Assay in all cases: NCI-60 one-dose screen, 48 h (100 = growth as untreated, 0 = no growth, -100 = all killed)
# Settings in all cases: 10 µM unless noted
# NCI-H23 lung = test system: NCI-H23 lung
# NCI-H226 lung = test system: NCI-H226 lung
# NCI-H322M lung = test system: NCI-H322M lung
# HOP-62 NSCLC = test system: HOP-62 NSCLC
# NCI-H460 lung = test system: NCI-H460 lung
# NCI-H522 lung = test system: NCI-H522 lung
# A549/ATCC NSCLC = test system: A549/ATCC NSCLC
# 786-0 renal = test system: 786-0 renal
# COLO 205 colon = test system: COLO 205 colon
# HOP-92 NSCLC = test system: HOP-92 NSCLC
Compound,growth (NCI-H23 lung),growth (NCI-H226 lung),growth (NCI-H322M lung),growth (HOP-62 NSCLC),growth (NCI-H460 lung),growth (NCI-H522 lung),growth (A549/ATCC NSCLC),growth (786-0 renal),growth (COLO 205 colon),growth (HOP-92 NSCLC)
O=C1NC(=O)C(=Cc2cn(CCCCCCn3c4ccccc4c(=O)c4ccccc43)c3ccccc23)C(=O)N1,82.5%,67.2%,85.8%,86.7%,34.2%,73.3%,92.4%,96.8%,92.3%,–
COC(=O)[C@@H](C)C[C@H](Cc1ccccc1)NC(=O)c1csc([C@@H](C[C@H](C(C)C)N(C)C(=O)[C@@H](NC(=O)[C@H]2CCCCN2C)C(C(F)(F)F)C(F)(F)F)OC(C)=O)n1,44.8%,56.7%,37%,15.1%,5.59% (active),-8.2% (active),12.8%,-5.39% (active),-50.6% (active),–
Cc1ccc(C(Cc2ccccc2)NCCO)cc1 (configuration not stated),101%,97.2%,96.4%,80.3%,105%,52.3%,69.2%,80.8%,82.1%,–
ClC1=C(Cl)C(Cl)(C2(Cl)C(Cl)=C(Cl)C(Cl)=C2Cl)C(Cl)=C1Cl,-14.4% (active),-81.5% (active),98.3%,60.4%,67.6%,-68.2% (active),45%,-66.4% (active),-68.6% (active),–
CC1=C(CNO)C2=C(C)C3(CC3)[C@@](C)(O)C(=O)C2=C1,-24.8% (active),25.3%,-15.8% (active),1.62% (active),-0.969% (active),-7.65% (active),-7.8% (active),-17.5% (active),-20.4% (active),–
O=C1C(Cl)=C(N2CCOCC2)C(=O)c2ccccc21,–,104%,122%,105%,101%,75.1%,101%,111%,106%,-75.2% (active)
CC(C)OC(=O)[C@H](C)NP(=O)(Oc1ccccc1)C1CCCN(O)C1=O (some centres not stated),–,70.9%,84.6%,111%,105%,97.6%,105%,94.3%,93.1%,104%
O=C(c1cccc(O)c1O)c1cn(Cc2ccc(F)cc2)c2cccc(O)c12,–,61.5%,37.9%,31%,11.4%,-36.5% (active),30.5%,31.2%,50.3%,-9.9% (active)
CC(=O)O[C@H]1CC[C@]2(C)[C@H]3CC[C@]4(C)[C@@H](OC(C)=O)CC[C@H]4[C@@H]3[C@@H](C)[C@]2(O)C1,–,104%,106%,105%,116%,94.8%,114%,103%,104%,108%
COc1ccc(/C=C\c2cc(OC)c(OC)c(OC)c2)cc1OCC(=O)Nc1nc2ccc(OC(F)(F)F)cc2s1,–,74.2%,73.6%,53.7%,12.4%,15.8%,66.5%,92.6%,106%,55.9%
COC(=O)[C@@H](C)C[C@H](Cc1ccccc1)NC(=O)c1csc([C@@H](C[C@H](C(C)C)N(C)C(=O)C2(NC(=O)[C@H]3CCCCN3C)CC2)OC(C)=O)n1,–,50.8%,44.8%,9.05% (active),3.12% (active),1.55% (active),11.7%,17.6%,-55% (active),-3.99% (active)
O=C(Nc1ccncc1F)c1cn(CC2CC2)c2ccccc12,–,83.7%,109%,108%,101%,92.3%,98.5%,97.6%,112%,–
Cc1cc(N(CCCl)CCCl)ccc1C=Nc1ccc(-c2csc(Cc3ccccc3)n2)cc1,–,54.6%,76.6%,65.1%,25.5%,69.7%,50.7%,50.8%,74.1%,47.5%
CC1=C(O)[C@@](C)(CCCCC[C@H](C)CCCCc2ccc(O)cc2)OOC1=O,–,107%,94.6%,91.1%,108%,64.5%,96.9%,105%,107%,75.2%
COc1cccc2c1c(C(=O)C(=O)Nc1cc(C)no1)cn2Cc1ccc(F)cc1,–,75.5%,94.7%,64.1%,71.3%,72.5%,91.9%,64.1%,95.4%,57.4%
CC(=O)OC1CCC2(C)C(CCC3C2CC(=O)C2(C)C3CC(Sc3ccc(N(CCCl)CCCl)cc3)C2C(C)=O)C1 (configuration not stated),–,83.7%,104%,108%,32.5%,83%,55.6%,82.6%,9.14% (active),109%
N/C(=N\N=C\c1ccc(-c2ccccc2)cc1)N[N+](=O)[O-],–,73.6%,52.7%,38.2%,16.4%,18.2%,38.4%,40.6%,24.9%,51.6%
CCOC(=O)CCN(C)C1=Nc2ccc(Cl)cc2C(c2ccccc2)=[N+]([O-])C1,–,104%,98.4%,96.6%,106%,70.9%,100%,117%,129%,98.6%
CC[C@H](C)[C@H](NC(=O)C12CC(NC(C)=O)(C1)C2)C(=O)N(C)[C@H](C[C@@H](OC(C)=O)c1nc(C(=O)N[C@@H](Cc2ccccc2)C[C@H](C)C(=O)OC)cs1)C(C)C,–,19.9%,51.3%,20.3%,3.12% (active),1.64% (active),22.6%,16%,-31.5% (active),19.9%
CCOc1ccccc1C(=O)OCC(Cl)(Cl)Cl,–,101%,102%,99.9%,107%,105%,106%,99.6%,102%,113%
O=C1C2C(C(=O)[N]1[Hg][c]1ccccc1)C1(Cl)C(Cl)=C(Cl)C2(Cl)C1(Cl)Cl (configuration not stated),–,82.9%,45.1%,47.2%,-20.9% (active),-87.4% (active),78.7%,26%,-96.5% (active),-84.5% (active)
C[C@]12CC[C@H]3[C@@H](CC[C@]4(O)C[C@@H](O[C@@H]5O[C@H](CO)[C@@H](O[C@@H]6OC[C@@H](O)[C@H](O)[C@H]6O)[C@H](O)[C@H]5O)CC[C@]34C=O)[C@@]1(O)CC[C@@H]2C1=CC(=O)OC1,–,-2.96% (active),-13.2% (active),-68.4% (active),-9.57% (active),-35.2% (active),-89.8% (active),0.0388% (active),17.8%,43.7%

Compound,growth (NCI-H23 lung),growth (NCI-H226 lung),growth (NCI-H322M lung),growth (HOP-62 NSCLC),growth (NCI-H460 lung),growth (NCI-H522 lung),growth (A549/ATCC NSCLC),growth (786-0 renal),growth (COLO 205 colon),growth (HOP-92 NSCLC)
CC(C)[C@@H]1NC(=O)[C@]2(C)CSC(=N2)c2csc(n2)CNC(=O)C[C@@H](/C=C/CCS)OC1=O,–,0.257% (active),7.74% (active),-1.73% (active),8.13% (active),-25.2% (active),-15.1% (active),10.2%,-78.3% (active),–
CC(=O)OC1CCC2C3CCC4=C/C(=N/OC(=O)c5ccc(N(CCCl)CCCl)cc5)CCC4(C)C3CC(C)C12 (configuration not stated),–,94%,91.7%,78.6%,-4.94% (active),79.2%,56.6%,87%,83.7%,92.5%
CCCCCCCCCCCCNC(c1ccccc1)C(O)c1ccccc1 (configuration not stated),–,103%,88.2%,90.3%,93.4%,69.1%,84.7%,79.3%,-30.7% (active),80.7%
COC(=O)[C@@H](C)C[C@H](Cc1ccccc1)NC(=O)c1cccc([C@@H](C[C@H](C(C)C)N(C)C(=O)[C@@H](NC(=O)[C@H]2CCCCN2C)C(C)C)OC(C)=O)n1,–,68.1%,47.6%,23.2%,7.05% (active),-22.2% (active),14.2%,14.4%,-54.5% (active),53.7%
COC(=O)[C@@H](C)C[C@H](Cc1ccccc1)NC(=O)c1csc([C@@H](C[C@H](C(C)C)N(C)C(=O)[C@@H](NC(=O)[C@H]2CCCCN2C)C2CC2)OC(C)=O)n1,–,20.5%,52.2%,15.7%,14.1%,-45.5% (active),13%,21.8%,-69.9% (active),31.3%
COc1ccc(C2=N[C@@H](Cc3ccccc3)C(=O)Nc3ccsc32)cc1,–,76.3%,89.8%,66%,51.7%,-13.4% (active),43.2%,66.6%,35.6%,61.4%
COP(=S)(N1CC1)N1CC1,–,98.6%,100%,94.1%,107%,103%,133%,105%,106%,–
COc1cc(/C=C\c2cc(OC)c(OC)c(OC)c2)cc(N/C=C\C(=O)c2cc(OC)c(OC)c(OC)c2)c1OC,–,47.2%,36.8%,13.3%,17.3%,6.46% (active),40%,44%,3.1% (active),-9.27% (active)
COC(=O)[C@@H](C)C[C@H](Cc1ccccc1)NC(=O)c1nc([C@@H](C[C@H](C(C)C)N(C)C(=O)[C@@H](NC(=O)[C@H]2CCCCN2C)C(C)C)OC(C)=O)sc1C,–,61.4%,36.3%,32.1%,4.31% (active),-12.8% (active),10.6%,4.94% (active),-36.5% (active),3.74% (active)
Cc1cnc(/C=C/C(=O)O)cc1-c1cc2c(cc1C)C(C)(C)CCC2(C)C,–,82.8%,110%,94.4%,85.8%,65.8%,63.3%,76.5%,102%,56.8%
CNC(=O)Oc1ccc(N(C)C)cc1C(C)C,–,92.6%,91.1%,99.5%,107%,92.2%,94.9%,102%,115%,–
COC(=O)[C@@H](C)C[C@H](Cc1ccccc1)NC(=O)c1nc([C@@H](C[C@H](C(C)C)N(C)C(=O)[C@@H](NC(=O)[C@H]2C[C@H](O)CCN2C)C(C)C)OC(C)=O)sc1C(C)C,–,-35.5% (active),26.5%,1.87% (active),2.31% (active),-21.9% (active),10.7%,3.94% (active),-65.9% (active),–
COc1cc(/C=N/C2=C(C#N)C(c3ccco3)c3c(c4cc(C)ccc4oc3=O)O2)cc(OC)c1OC (configuration not stated),–,86.3%,100%,87.3%,103%,40.3%,99.5%,92.5%,118%,59.4%
Fc1c[c-]c(-c2ccccn2)c(F)c1.[CH3-].[Pt+2].c1ccc([PH+](c2ccccc2)c2ccccn2)cc1,–,-53.6% (active),19.4%,22.3%,3.22% (active),-37.9% (active),11.5%,-1.65% (active),-31.5% (active),-25.6% (active)
CCC1CC(O)c2c(O)c3c(c(O)c2C1O)C(=O)c1cccc(O)c1C3=O (configuration not stated) (tested in a mixture with another compound),–,-9.01% (active),-16.4% (active),-62.2% (active),-53.6% (active),-47.9% (active),-23.2% (active),-31% (active),-46.4% (active),-29.3% (active)
COC(=O)[C@@H](C)C[C@H](Cc1ccccc1)NC(=O)c1csc([C@@H](C[C@H](C(C)C)N(C)C(=O)[C@@H](NC(=O)[C@H]2CCCCN2C)C(C)C)OC(C)=O)n1,–,32.4%,46.8%,0.881% (active),2.4% (active),-31.7% (active),14%,4.12% (active),-69.9% (active),-13.5% (active)
CC(=O)O[C@H]1C(=O)[C@@]2(C)[C@H]([C@H](OC(=O)c3ccccc3)[C@]3(O)C[C@H](OC(=O)[C@H](OC(=O)OCC4COC(C)(C)O4)[C@@H](NC(=O)c4ccccc4)c4ccccc4)C(C)=C1C3(C)C)[C@]1(OC(C)=O)CO[C@@H]1C[C@@H]2O (some centres not stated),–,72.8%,40.6%,48.1%,13.1%,38.7%,30%,54.2%,7.19% (active),74%
N#C[Se]Cc1cc(-c2ccccc2)n(-c2ccc(S(N)(=O)=O)cc2)n1,–,-29.1% (active),-5.66% (active),-87.3% (active),-56.8% (active),-7.38% (active),-33.1% (active),-24.7% (active),-83.4% (active),-61.3% (active)
O=C(CCCCCCC(=O)Nc1ccc(N(CCCl)CCCl)cc1)NO,–,59.4%,69.4%,23.8%,14.5%,23.8%,27.4%,22.9%,29.5%,17.4%
CCCCCCCCOC(=O)CCN1CC1,–,93.5%,107%,124%,115%,121%,99.1%,107%,116%,77%
CC(C)(C)C(=O)OCOP(=O)(NCc1ccccc1)C1CCCN(O)C1=O (configuration not stated),–,32.4%,27.8%,23.4%,7.07% (active),8.18% (active),29.9%,23.9%,45.7%,34%
